Assay results from PubChem BioAssay AID1159580 (chemical genetic matrix, 2015).
Values joined by “and” are separate entries in the source; they are usually repeats but may differ in a detail not shown here. Identical values can stand only once. The whole screen tested about 5,500 compounds, of which about 2,000 (36%) were called active. About 18% were inconclusive and are not listed. Cut-off read from the data, not from the text of the source: active = normalized growth mostly below about 0.91 (no sharp cut-off); inconclusive = no clear call, values can overlap the other calls; inactive = mostly above about 0.92. This is one part of the list.

Assay: chemical genetic growth profiling, strain panel (AID 1159580);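 note: tested at 20 µM; growth read once vehicle control cultures reached saturation at 30 °C; 1 = growth at the plate median or of vehicle wells; lower values mean less growth of the strain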
Conditions: S. cerevisiae deletion strains, growth OD

Measured: normalized growth

CC(CCC(=O)O)[C@H]1CCC2C3CC[C@@H]4C[C@H](O)CC[C@]4(C)C3C[C@H](O)[C@@]21C (some centres not stated)
inactive: locus YAL013W, strain DEP1, stronger effect = lower value 1.01 | locus YAL021C, strain ccr4, stronger effect = lower value 1.02 | locus YAL026C, strain drs2, stronger effect = lower value 0.98 | locus YAL030W, strain snc1, stronger effect = lower value 1.01 | locus YBL061C, strain skt5, stronger effect = lower value 0.983 | locus YBR009C, strain hhf1, stronger effect = lower value 1.03 | locus YBR021W, strain FUR4, stronger effect = lower value 1.04 | locus YBR023C, strain chs3, stronger effect = lower value 0.962 | locus YBR171W, strain sec66, stronger effect = lower value 0.989 | locus YBR229C, strain ROT2, stronger effect = lower value 0.987 | locus YBR231C, strain swc5, stronger effect = lower value 1.02 | locus YBR279W, strain paf1, stronger effect = lower value 0.99 | locus YCL011C, strain gbp2, stronger effect = lower value 0.974 | locus YCL016C, strain dcc1, stronger effect = lower value 0.948 | locus YCL029C, strain bik1, stronger effect = lower value 0.977 | locus YCL069W, strain vba3, stronger effect = lower value 0.972 | locus YCR088W, strain abp1, stronger effect = lower value 0.997 | locus YDL005C, strain med2, stronger effect = lower value 0.987 | locus YDL035C, strain GPR1, stronger effect = lower value 0.998 | locus YDL040C, strain nat1, stronger effect = lower value 0.993 | locus YDL074C, strain BRE1, stronger effect = lower value 1 | locus YDL101C, strain DUN1, stronger effect = lower value 1.01 | locus YDL185W, strain tfp1, stronger effect = lower value 1.02 | locus YDL192W, strain arf1, stronger effect = lower value 1 | locus YDR001C, strain nth1, stronger effect = lower value 0.984 | locus YDR069C, strain doa4, stronger effect = lower value 1.01 | locus YDR101C, strain arx1, stronger effect = lower value 1.01 | locus YDR137W, strain rgp1, stronger effect = lower value 0.894 | locus YDR150W, strain NUM1, stronger effect = lower value 1.01 | locus YDR159W, strain sac3, stronger effect = lower value 0.963 | locus YDR162C, strain NBP2, stronger effect = lower value 0.998 | locus YDR195W, strain ref2 1.01 | locus YDR297W, strain sur2, stronger effect = lower value 1 | locus YDR318W, strain mcm21, stronger effect = lower value 0.981 | locus YDR334W, strain swr1, stronger effect = lower value 0.98 | locus YDR335W, strain msn5, stronger effect = lower value 0.982 | locus YDR388W, stronger effect = lower value 0.996 | locus YDR392W, strain spt3, stronger effect = lower value 0.884 | locus YDR502C, strain sam2, stronger effect = lower value 1.02 | locus YEL003W, strain gim4, stronger effect = lower value 1.03 | locus YEL037C, strain rad23, stronger effect = lower value 0.979 | locus YEL061C, strain CIN8 (second series), stronger effect = lower value 1.01 | locus YEL061C, strain CIN8, stronger effect = lower value 1.01 | locus YER015W, strain faa2, stronger effect = lower value 1 | locus YER016W, strain bim1, stronger effect = lower value 0.975 | locus YER110C, stronger effect = lower value 0.982 | locus YER111C, strain swi4, stronger effect = lower value 1 | locus YER155C, strain BEM2 (second series), stronger effect = lower value 1.06 | locus YER155C, strain BEM2, stronger effect = lower value 1.03 | locus YER167W, strain BCK2, stronger effect = lower value 1.01 | locus YFR010W, strain ubp6, stronger effect = lower value 1.02 | locus YGL078C, strain dbp3, stronger effect = lower value 1.02 | locus YGL086W, strain mad1, stronger effect = lower value 1.02 | locus YGL167C, strain pmr1, stronger effect = lower value 0.999 | locus YGL173C, strain kem1, stronger effect = lower value 0.992 | locus YGL227W, strain vid30, stronger effect = lower value 1.01 | locus YGL240W, strain doc1, stronger effect = lower value 1.01 | locus YGL248W, strain PDE1, stronger effect = lower value 1.03 | locus YGL253W, strain hxk2, stronger effect = lower value 0.955 | locus YGR078C, strain PAC10, stronger effect = lower value 1.08 | locus YGR135W, strain pre9, stronger effect = lower value 1.04 | locus YHR013C, strain ard1, stronger effect = lower value 0.948 | locus YHR027C, strain rpn1, stronger effect = lower value 1 | locus YHR030C, strain SLT2, stronger effect = lower value 1.01 and 1.04 | locus YHR079C, strain IRE1 (second series), stronger effect = lower value 0.981 | locus YHR079C, strain IRE1, stronger effect = lower value 1.05 | locus YHR094C, strain hxt1, stronger effect = lower value 0.991 | locus YHR129C, strain ARP1, stronger effect = lower value 1.02 | locus YHR142W, strain chs7, stronger effect = lower value 0.926 | locus YHR200W, strain rpn10, stronger effect = lower value 1.02 | locus YIL066C, strain RNR3, stronger effect = lower value 0.999 | locus YIL073C, strain SPO22, stronger effect = lower value 1.06 | locus YIL125W, strain kgd1, stronger effect = lower value 0.988 | locus YIR030C, strain dcg1, stronger effect = lower value 1.01 | locus YJL092W, strain hpr5, stronger effect = lower value 0.999 | locus YJL095W, strain BCK1 (second series), stronger effect = lower value 0.991 | locus YJL095W, strain BCK1, stronger effect = lower value 1.04 | locus YJL115W, strain asf1, stronger effect = lower value 0.986 | locus YJL129C, strain trk1, stronger effect = lower value 0.959 | locus YJL134W, strain LCB3, stronger effect = lower value 1.01 | locus YJL154C, strain vps35, stronger effect = lower value 1.01 | locus YJL164C, strain tpk1, stronger effect = lower value 1 | locus YJL166W, strain qcr8, stronger effect = lower value 1.02 | locus YJL168C, strain set2, stronger effect = lower value 0.98 | locus YJL187C, strain SWE1 (second series), stronger effect = lower value 1.04 | locus YJR043C, strain POL32, stronger effect = lower value 1.01 | locus YJR066W, strain TOR1, stronger effect = lower value 0.99 | locus YKL009W, strain mrt4, stronger effect = lower value 0.942 | locus YKL068W, stronger effect = lower value 0.989 | locus YKL085W, strain MDH1 (second series), stronger effect = lower value 0.975 | locus YKL085W, strain MDH1, stronger effect = lower value 0.975 | locus YKL160W, strain elf1, stronger effect = lower value 0.937 | locus YKR001C, strain vps1, stronger effect = lower value 1.01 | locus YKR026C, strain gcn3, stronger effect = lower value 1 | locus YKR091W, strain srl3, stronger effect = lower value 0.988 | locus YLL001W, strain dnm1, stronger effect = lower value 1.01 | locus YLL026W, stronger effect = lower value 1 | locus YLL041C, strain sdh2, stronger effect = lower value 0.994 | locus YLR027C, strain aat2, stronger effect = lower value 0.991 | locus YLR039C, strain RIC1, stronger effect = lower value 0.941 | locus YLR058C, strain SHM2, stronger effect = lower value 1.01 | locus YLR102C, strain apc9, stronger effect = lower value 0.987 | locus YLR113W, strain HOG1, stronger effect = lower value 0.951 | locus YLR221C, strain rsa3, stronger effect = lower value 1.03 | locus YLR258W, strain gsy2, stronger effect = lower value 0.963 | locus YLR262C, strain YPT6 (second series), stronger effect = lower value 0.935 | locus YLR262C, strain YPT6, stronger effect = lower value 0.925 | locus YLR268W, strain sec22, stronger effect = lower value 0.989 | locus YLR320W, strain mms22, stronger effect = lower value 0.998 | locus YLR330W, strain CHS5, stronger effect = lower value 1.01 | locus YLR342W, strain FKS1 (second series), stronger effect = lower value 0.983 | locus YLR342W, strain FKS1, stronger effect = lower value 0.987 | locus YLR357W, strain rsc2, stronger effect = lower value 1.01 | locus YLR370C, strain arc18, stronger effect = lower value 0.972 | locus YLR371W, strain rom2, stronger effect = lower value 0.985 | locus YLR384C, strain iki3, stronger effect = lower value 0.992 | locus YLR418C, strain cdc73, stronger effect = lower value 1.03 | locus YML016C, strain PPZ1, stronger effect = lower value 1.01 | locus YML032C, strain rad52, stronger effect = lower value 1.01 | locus YML120C, strain ndi1, stronger effect = lower value 1.01 | locus YML124C, strain tub3, stronger effect = lower value 1.01 | locus YMR058W, strain fet3, stronger effect = lower value 1 | locus YMR078C, strain ctf18, stronger effect = lower value 0.981 | locus YMR125W, strain sto1, stronger effect = lower value 0.995 | locus YMR129W, stronger effect = lower value 0.98 | locus YMR205C, strain PFK2, stronger effect = lower value 0.969 | locus YMR223W, strain ubp8, stronger effect = lower value 1.02 | locus YMR231W, strain pep5, stronger effect = lower value 0.99 | locus YMR307W, strain GAS1, stronger effect = lower value 1.03 | locus YNL067W, strain RPL9B, stronger effect = lower value 1.03 | locus YNL071W, strain lat1, stronger effect = lower value 0.99 | locus YNL153C, strain GIM3, stronger effect = lower value 1.03 | locus YNL183C, strain NPR1, stronger effect = lower value 1 | locus YNL209W, strain ssb2, stronger effect = lower value 0.994 | locus YNL233W, strain BNI4, stronger effect = lower value 1.03 | locus YNL248C, strain rpa49, stronger effect = lower value 0.965 | locus YNL250W, strain rad50, stronger effect = lower value 1.01 | locus YNL271C, strain bni1, stronger effect = lower value 0.974 | locus YNL298W, strain CLA4, stronger effect = lower value 0.98 | locus YNL307C, strain MCK1, stronger effect = lower value 0.993 | locus YNL322C, strain KRE1 (second series), stronger effect = lower value 1 | locus YNL322C, strain KRE1, stronger effect = lower value 1.01 | locus YNR049C, strain mso1, stronger effect = lower value 0.988 | locus YNR052C, strain pop2, stronger effect = lower value 1.03 | locus YOL006C, strain TOP1, stronger effect = lower value 1.05 | locus YOL012C, strain htz1 1.39 | locus YOL147C, strain pex11, stronger effect = lower value 1 | locus YOR001W, strain rrp6, stronger effect = lower value 1.03 | locus YOR061W, strain CKA2, stronger effect = lower value 1 | locus YOR069W, strain VPS5, stronger effect = lower value 1 | locus YOR070C, strain gyp1, stronger effect = lower value 1 | locus YOR080W, strain dia2, stronger effect = lower value 0.986 | locus YOR083W, strain WHI5, stronger effect = lower value 0.927 | locus YOR106W, strain vam3, stronger effect = lower value 0.953 | locus YOR136W, strain idh2, stronger effect = lower value 1.02 | locus YOR144C, strain elg1, stronger effect = lower value 0.987 | locus YOR184W, strain ser1, stronger effect = lower value 0.994 | locus YOR231W, strain MKK1, stronger effect = lower value 1.03 | locus YOR265W, strain rbl2, stronger effect = lower value 0.997 | locus YOR270C, strain vph1, stronger effect = lower value 0.942 | locus YOR290C, strain snf2, stronger effect = lower value 0.952 | locus YOR316C, strain cot1, stronger effect = lower value 0.995 | locus YPL051W, strain arl3, stronger effect = lower value 0.958 | locus YPL078C, strain atp4, stronger effect = lower value 0.952 | locus YPL106C, strain sse1, stronger effect = lower value 0.985 | locus YPL240C, strain hsp82, stronger effect = lower value 0.99 | locus YPL256C, strain CLN2, stronger effect = lower value 1.08 | locus YPR119W, strain clb2, stronger effect = lower value 0.992 | locus YPR141C, strain kar3, stronger effect = lower value 0.992 | locus YPR163C, strain tif3, stronger effect = lower value 1 | locus YPR167C, strain met16, stronger effect = lower value 0.996 | strain wtn01, stronger effect = lower value 1.01
